“And” between values parts separate entries of the source, which are not always exact repeats. Equal values may be shown once. The source made the active and inactive calls. The calls were made as follows: active = hit-call score of the fitted dose curve at least 0.9, where 1 is the maximum; inactive = score below 0.9.
read-out: CD69, CD69 (gene 969); assay: BSK_SAg_CD69: BioMAP Diversity Plus: SAg Assay for CD69 Biomarker Activity (AID 2283089); conditions: primary human HUVEC with PBMC; actives raise or lower the signal
Protocol: BSK_SAg is a cell-based, multiplexed-readout assay that uses umbilical vein endothelium and peripheral blood mononuclear cells, a human vascular primary cell co-culture, with measurements taken at 24 hours after chemical dosing in a 96-well plate.BSK_SAg_CD69 is one of 10 assay component(s) measured or calculated from the BSK_SAg assay. It is designed to make measurements of enzyme-linked immunosorbent assay, a form of binding reporter, as detected with fluorescence intensity signals by Enzyme-linked immunosorbent assay technology.Data from the assay component BSK_SAg_CD69 was analyzed into 1 assay endpoint. This assay endpoint, BSK_SAg_CD69, was analyzed with bidirectional fitting relative to DMSO as the negative control and baseline of activity. Using a type of binding reporter, gain or loss-of-signal activity can be used to understand changes in the signaling as they relate to the gene CD69. Furthermore, this assay endpoint can be referred to as a primary readout, because this assay has produced multiple assay endpoints where this one serves a signaling function. To generalize the intended target to other relatable targets, this assay endpoint is annotated to the cytokine intended target family, where the subfamily is inflammatory factor.
The levels of cell surface (or secreted, indicated by the prefix "s") biomarker endpoints were measured by ELISA. Overt cytotoxicity to cells in confluent adherent cultures (all systems other than the BT system) was assessed by measuring total protein levels using sulforhodamine B (SRB) staining in parallel cultures at the time of biomarker measurements, indicated as SRB endpoints. For proliferation assays for adherent cell types, individual cell types are cultured at sub-confluence and relative cell numbers quantified by SRB staining at time points optimized for each system (48 h: 3C and CASM3C systems; 72 h: BT and HDF3CGF systems; 96 h: SAg system). SRB was performed by staining cells with 0.1% SRB after fixation with 10% TCA and reading wells at 560 nm.Viability and proliferation of PBMC (T cells) was quantified by Alamar Blue reduction for the SAg and BT systems. For PBMC viability (referred to as PBMC Cytotoxicity within the assay endpoint names), cells were plated (75,000/well in a 96-well plate) and then chemical samples added for 1 h before addition of activators, SEB and TSST-1 (20 ng/mL final concentration each). Cells were incubated for 90 h. Then, Alamar Blue (20 uL/well) (Invitrogen, Cat DAL1100) was added for 6 h, and the plates were read with a fluorescence microplate reader at 546/580 nm (excitation/emission). For PBMC proliferation, cells were plated and activated as above but incubated for only 16 h prior to addition of Alamar Blue. Plates were read after 6 h.

outcome, inactive:
C[C@]12CC[C@@H]3c4ccc(O)cc4CC[C@H]3[C@@H]1C[C@@H](O)[C@@H]2O, CCOC(=O)CN[C@@H](C(=O)N1CC[C@H]1C(=O)NCc1ccc(/C(N)=N/O)cc1)C1CCCCC1, CCCCC(CC)C(=O)OCCOCCOCCOCCOC(=O)C(CC)CCCC (stereo not given), CCCCCCCCCCCC, Cc1cccc2c1ccc1ccccc12, CCCCC=O, C=CC(=O)OCCC(F)(F)C(F)(F)C(F)(F)C(F)(F)C(F)(F)C(F)(F)C(F)(F)C(F)(F)F, CCC(C)c1ccccc1O (stereo not given), OCC(CO)(CBr)CBr, CS(=O)(=O)c1ccc([C@@H](CC2CCCC2)C(=O)Nc2cnccn2)cc1Cl, O=C(CCCN1CCC(O)(c2ccc(Cl)cc2)CC1)c1ccc(F)cc1, O=P(O)(O)CCC(F)(F)C(F)(F)C(F)(F)C(F)(F)C(F)(F)C(F)(F)C(F)(F)C(F)(F)F, C=CC(=C)CC/C=C(\C)CCC=C(C)C, O=C(O)CCC(F)(F)C(F)(F)C(F)(F)C(F)(F)C(F)(F)F, O=P(O)(O)CCC(F)(F)C(F)(F)C(F)(F)C(F)(F)C(F)(F)C(F)(F)F, COC1=CC(=O)C[C@@H](C)[C@]12Oc1c(Cl)c(OC)cc(OC)c1C2=O, CCCCC(CC)C(=O)O (stereo not given), CC[N+](CC)(CC)Cc1ccccc1, Cc1ccc(C(=O)c2ccccc2)cc1, CC(=O)Nc1ccc(O)cc1, O=C(NO)c1ccccc1, O=C(c1ccccc1)c1ccccc1, Oc1ccc(Cc2ccccc2O)cc1, CCCCCCCCCCCCOS(=O)(=O)O, Cc1ccc(N=Nc2c(O)ccc3ccccc23)c(C)c1, C=CC(C)(CCC=C(C)C)OC(C)=O (stereo not given), O=C(NCc1ncc(C(F)(F)F)cc1Cl)c1c(Cl)cccc1Cl

AC50, active:
CN(C)c1ccc(C(=C2C=CC(=[N+](C)C)C=C2)c2ccccc2)cc1 0.00338 µM, NC(=NCCCCCCN=C(N)/N=C(\N)Nc1ccc(Cl)cc1)/N=C(\N)Nc1ccc(Cl)cc1 7.57 µM, Oc1c(Cl)cc(Cl)cc1Sc1cc(Cl)cc(Cl)c1O 13.2 µM and 16.2 µM, CCCCc1oc2ccccc2c1C(=O)c1cc(I)c(OCCN(CC)CC)c(I)c1 11.4 µM, O=C(O)C(F)(F)OC(F)(F)C(F)(F)OC(F)(F)C(F)(F)OC(F)(F)C(F)(F)C(F)(F)C(F)(F)F 42.8 µM and 32 µM, CCCCCc1ccc(O)cc1 30.9 µM, O=C(CC(=O)C(F)(F)C(F)(F)C(F)(F)F)c1cccs1 17.6 µM and 30 µM, C=COC(=O)C(C)(C)CCCCCC 20 µM, CC(C)(C)c1ccc(O)c(O)c1 20 µM, CCCCCCCCCCCCCCCCCC[N+](C)(C)Cc1ccccc1 2.73 µM, Cc1[nH]nc2c1N=C(c1ccccc1Cl)c1cc([N+](=O)[O-])ccc1N2 3.81 µM, O=C1OC2(c3ccccc31)c1cc(I)c(O)c(I)c1Oc1c2cc(I)c(O)c1I 10.5 µM, OCCN1CN(CCO)CN(CCO)C1 38.7 µM

From PubChem BioAssay (EPA / NIEHS)
